From the supplement of paper PMC7411054
Counter-ions that a name gives are not always drawn.

Experiments:
Settings in all cases: treatment time: 24 h
A549-ACTB-RAB5A [1] = test: lowest phenotypically active concentration; higher = less potent
In short: (§1)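 Two criteria together defined phenotypic activity: deviation and reproducibility. Deviation meant ≥3 of 4 wells beyond the 95th percentile of Euclidean distances in solvent control wells, and reproducibility meant a median replicate Pearson correlation above the 95th percentile of non-replicates. Wells had been treated for 24 h at 0.3, 1, 3 or 9 µM in fifteen gene-edited A549, HepG2 and WPMY1 reporter lines before live imaging.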

A549-GM130-SQSTM1 [2] = test: as above
In short: as §1

A549-TUBA1B-RELA [3] = test: as above
In short: as §1

WPMY1-ACTB-RAB5A [4] = test: as above
In short: as §1

WPMY1-CANX-COX4 [5] = test: as above
In short: as §1

A549-ACTB-RAB5A [6] = test: phenotypically active (imaging signature differs from DMSO and reproducible) at any of 0.3-9 uM (binary (1 = active, 0 = inactive)); higher = active
In short: as §1

A549-CANX-COX4 = test: as above
In short: as §1

A549-GM130-SQSTM1 [7] = test: as above
In short: as §1

A549-TP53BP1-CLTA = test: as above
In short: as §1

A549-TUBA1B-RELA [8] = test: as above
In short: as §1

HepG2-ACTB-RAB5A = test: as above
In short: as §1

HepG2-CANX-COX4 = test: as above
In short: as §1

HepG2-GM130-SQSTM1 = test: as above
In short: as §1

HepG2-TP53BP1-CLTA = test: as above
In short: as §1

HepG2-TUBA1B-RELA = test: as above
In short: as §1

WPMY1-ACTB-RAB5A [9] = test: as above
In short: as §1

WPMY1-CANX-COX4 [10] = test: as above
In short: as §1

WPMY1-GM130-SQSTM1 = test: as above
In short: as §1

WPMY1-TP53BP1-CLTA = test: as above
In short: as §1

WPMY1-TUBA1B-RELA = test: as above
In short: as §1

SMILES	lowest phenotypically active concentration (A549-ACTB-RAB5A [1])	lowest phenotypically active concentration (A549-GM130-SQSTM1 [2])	lowest phenotypically active concentration (A549-TUBA1B-RELA [3])	lowest phenotypically active concentration (WPMY1-ACTB-RAB5A [4])	lowest phenotypically active concentration (WPMY1-CANX-COX4 [5])	phenotypically active (A549-ACTB-RAB5A [6])	phenotypically active (A549-CANX-COX4)	phenotypically active (A549-GM130-SQSTM1 [7])	phenotypically active (A549-TP53BP1-CLTA)	phenotypically active (A549-TUBA1B-RELA [8])	phenotypically active (HepG2-ACTB-RAB5A)	phenotypically active (HepG2-CANX-COX4)	phenotypically active (HepG2-GM130-SQSTM1)	phenotypically active (HepG2-TP53BP1-CLTA)	phenotypically active (HepG2-TUBA1B-RELA)	phenotypically active (WPMY1-ACTB-RAB5A [9])	phenotypically active (WPMY1-CANX-COX4 [10])	phenotypically active (WPMY1-GM130-SQSTM1)	phenotypically active (WPMY1-TP53BP1-CLTA)	phenotypically active (WPMY1-TUBA1B-RELA)
Cc1noc(C)c1Cn1cc(C#N)c2cc(Oc3ccc(NC(=O)[C@@H]4CCCN4)cc3)ccc21	9 µM	9 µM	9 µM	9 µM	9 µM	1 (active)	0 (inactive)	1 (active)	1 (active)	1 (active)	0 (inactive)	0 (inactive)	1 (active)	1 (active)	1 (active)	1 (active)	1 (active)	1 (active)	1 (active)	1 (active)
CCCS(=O)(=O)Nc1ccc(F)c(C(=O)c2c[nH]c3ncc(Cl)cc23)c1F	3 µM	9 µM	9 µM	–	–	1 (active)	0 (inactive)	1 (active)	1 (active)	1 (active)	1 (active)	1 (active)	1 (active)	1 (active)	1 (active)	0 (inactive)	0 (inactive)	1 (active)	0 (inactive)	0 (inactive)
COc1ccc(CNC(=O)Nc2ncc([N+](=O)[O-])s2)cc1	9 µM	9 µM	9 µM	–	9 µM	1 (active)	0 (inactive)	1 (active)	1 (active)	1 (active)	0 (inactive)	0 (inactive)	0 (inactive)	0 (inactive)	0 (inactive)	0 (inactive)	1 (active)	1 (active)	1 (active)	0 (inactive)
COc1cc(N2CCC(N)CC2)ccc1Nc1ncc(Cl)c(-c2c[nH]c3ccccc23)n1	3 µM	≤ 0.3 µM	1 µM	1 µM	1 µM	1 (active)	0 (inactive)	1 (active)	1 (active)	1 (active)	1 (active)	1 (active)	1 (active)	1 (active)	1 (active)	1 (active)	1 (active)	1 (active)	1 (active)	1 (active)
COc1cc2ncnc(Nc3ccc(Cl)cc3F)c2cc1OC	9 µM	3 µM	3 µM	–	–	1 (active)	0 (inactive)	1 (active)	1 (active)	1 (active)	0 (inactive)	0 (inactive)	0 (inactive)	0 (inactive)	0 (inactive)	0 (inactive)	0 (inactive)	0 (inactive)	0 (inactive)	0 (inactive)
Cn1cc(CCn2cnc(-c3cnn(C)c3)c2-c2ccc(C#N)cc2)cn1	9 µM	9 µM	–	–	–	1 (active)	0 (inactive)	1 (active)	0 (inactive)	0 (inactive)	0 (inactive)	0 (inactive)	0 (inactive)	0 (inactive)	0 (inactive)	0 (inactive)	0 (inactive)	0 (inactive)	0 (inactive)	0 (inactive)
CC(C)COCC(CN(Cc1ccccc1)c1ccccc1)N1CCCC1 (stereo unspecified) [bepridil]	9 µM	9 µM	9 µM	–	9 µM	1 (active)	0 (inactive)	1 (active)	1 (active)	1 (active)	1 (active)	1 (active)	1 (active)	1 (active)	1 (active)	0 (inactive)	1 (active)	1 (active)	1 (active)	0 (inactive)
O=C(O)C[C@H](O)C[C@H](O)/C=C/c1c(C2CC2)nc2ccccc2c1-c1ccc(F)cc1 [Pitavastatin calcium]	1 µM	9 µM	–	≤ 0.3 µM	1 µM	1 (active)	0 (inactive)	1 (active)	1 (active)	0 (inactive)	1 (active)	1 (active)	1 (active)	1 (active)	1 (active)	1 (active)	1 (active)	1 (active)	1 (active)	1 (active)
Cc1cc(Nc2ccc(NC(=O)c3ccc(Nc4ccnc5ccccc45)cc3)cc2)nc(N)n1	1 µM	1 µM	1 µM	3 µM	–	1 (active)	0 (inactive)	1 (active)	1 (active)	1 (active)	1 (active)	0 (inactive)	1 (active)	1 (active)	1 (active)	1 (active)	0 (inactive)	1 (active)	1 (active)	1 (active)
CC(C)(C)c1ccc2cc(C#N)c(C#N)cc2c1	3 µM	3 µM	–	–	–	1 (active)	0 (inactive)	1 (active)	0 (inactive)	0 (inactive)	0 (inactive)	0 (inactive)	0 (inactive)	0 (inactive)	0 (inactive)	0 (inactive)	0 (inactive)	0 (inactive)	0 (inactive)	0 (inactive)
COc1ccc(CCNCc2ccc(OCc3ccc(Cl)nc3)c(OC)c2)cc1OC [SBE 13 hydrochloride]	3 µM	9 µM	3 µM	9 µM	9 µM	1 (active)	0 (inactive)	1 (active)	1 (active)	1 (active)	1 (active)	0 (inactive)	0 (inactive)	1 (active)	1 (active)	1 (active)	1 (active)	1 (active)	1 (active)	1 (active)
